From PubChem
Compounds with a hit are over-represented: about 3.3% of the library has one in this group of screens.
ERb SRC1 inh – ER-beta (human) coactivator binding inhibition; Q92731; TR-FRET ER-beta LBD / SRC1-Cy5 peptide binding; receptor agonist-loaded with 1 µM estradiol; inhibition, % at 25.6 µM; 1.3% of 86,000 active; AID 633;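 active means compounds whose percent inhibition of the receptor-coactivator binding signal exceeds about 50% in the single-dose screen, limit read from the data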;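 further: 0% = receptor plus peptide wells without compound and 100% = peptide-only wells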
Target sequence (Q92731 whole entry, looked up, the tested form may be a part): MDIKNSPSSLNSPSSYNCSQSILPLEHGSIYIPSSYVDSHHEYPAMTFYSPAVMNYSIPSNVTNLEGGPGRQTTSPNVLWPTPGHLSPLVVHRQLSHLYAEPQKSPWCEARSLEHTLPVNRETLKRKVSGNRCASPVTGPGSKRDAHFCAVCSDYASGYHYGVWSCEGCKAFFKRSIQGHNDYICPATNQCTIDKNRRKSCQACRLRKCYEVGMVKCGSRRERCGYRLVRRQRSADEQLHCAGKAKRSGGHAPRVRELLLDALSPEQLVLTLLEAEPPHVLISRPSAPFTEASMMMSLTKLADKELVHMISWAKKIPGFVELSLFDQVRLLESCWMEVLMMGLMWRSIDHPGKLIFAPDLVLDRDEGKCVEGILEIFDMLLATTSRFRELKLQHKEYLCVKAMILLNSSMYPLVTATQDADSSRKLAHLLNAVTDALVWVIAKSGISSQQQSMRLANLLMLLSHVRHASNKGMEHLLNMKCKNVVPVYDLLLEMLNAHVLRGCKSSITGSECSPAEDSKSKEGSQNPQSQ
Plk1 PBD FP – blocks phosphopeptide binding to human Plk1 polo box domain; P53350; Plk1 PBD phosphopeptide binding, fluorescence polarization; inhibition, %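 (tested at about 20 µM)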; 0.13% of 97,000 active; in the data active means inhibition above about 34%, passing the limit was not always enough
ERa coact inh – ER-alpha (human) coactivator binding inhibition; inhibition, % at 25.6 µM; P03372; 1.7% of 86,000 active; TR-FRET ER-alpha LBD / SRC-1 peptide, estradiol-bound; in the data active means inhibition above about 50%;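 further: 0% = receptor plus peptide control and 100% = peptide only without receptor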
Smad3 FoxH1 inh – Smad3 (human) transcription factor binding inhibition; inhibition, % at 25 µM; 0.29% of 88,000 active; P84022; AID 630; TR-FRET Smad3/Dy647-FoxH1 peptide binding, europium anti-His;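 active means compounds that reduce the energy-transfer binding signal between the protein and its labelled peptide by more than half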;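 further: 0% = Smad3 plus labelled peptide maximal FRET and 100% = peptide-only background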
PLK1 kinase inh – blocks human PLK1 kinase activity; P53350; recombinant PLK1 kinase, TR-FRET peptide phosphorylation; inhibition, % at 10 µM; 0.53% of 97,000 active;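 active means inhibition of 50% or more in the single-concentration screen; inactive means inhibition below 50%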;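 further: 0% = DMSO max control and 100% = H-89 dihydrochloride min control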
ERa SRC1 pot – ER-alpha (human) coactivator binding potentiation; P03372; TR-FRET ERalpha-LBD/SRC-Cy5 coactivator binding, 2 h; 100 = basal binding, no effect; coactivator binding (% of control), % at 25.6 µM; 1.3% of 86,000 active; AID 639; in the data active means activity above about 200%;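 further: binding measured in presence of low estradiol as agonist stimulus; 0% = peptide alone without receptor and 100% = receptor with peptide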
Numbers without * were called inactive; [ ] = dose if it differs, or a comment.

Results for CCc1cccc(CC)c1NC(=O)CN1CC(C)SC1=NC1CCCCC1 (stereo not given) ?
ERb SRC1 inh: -5.0; Plk1 PBD FP: -2.0; ERa coact inh: -4.1; Smad3 FoxH1 inh: -1.8; PLK1 kinase inh: -3.2; ERa SRC1 pot: 101.6

Results for O=C(c1cnc2n(c1=O)CCS2)N1CCc2ccccc21 ?
ERb SRC1 inh: -6.8; ERa coact inh: -8.7; Smad3 FoxH1 inh: -12.0; ERa SRC1 pot: 102.5

Results for CCOC(=O)CSc1nc(N)c(C#N)c(-c2ccc(OC)cc2)c1C#N ?
ERb SRC1 inh: 35.0; Plk1 PBD FP: -18.0; ERa coact inh: 14.4; Smad3 FoxH1 inh: 11.4; PLK1 kinase inh: -73.6; ERa SRC1 pot: 258.5*[fluorescence artefact?]

How did Cc1[nH]nc2c1C(c1ccccn1)N(c1ccc(Br)cc1)C2=O (stereo not given) do in these assays?
ERb SRC1 inh: -2.6; Plk1 PBD FP: 19.5; ERa coact inh: 77.1*[fluorescence artefact?]; Smad3 FoxH1 inh: 12.3; PLK1 kinase inh: -6.8; ERa SRC1 pot: 103.2

How did O=C(Nc1cccc(O)c1)c1cnn2cccnc12 do in these assays?
ERb SRC1 inh: 38.5; Plk1 PBD FP: -5.9; ERa coact inh: 7.1; Smad3 FoxH1 inh: 6.5; PLK1 kinase inh: 57.4*; ERa SRC1 pot: 75.8

Results for O=C(O)c1cc(-c2ccncc2)nc2ccccc12 ?
Smad3 FoxH1 inh: 3.7

How did CSc1cccc(NC(=O)CN(c2ccccc2)S(=O)(=O)N(C)C)c1 do in these assays?
ERb SRC1 inh: 37.1; Plk1 PBD FP: 15.9; ERa coact inh: 50.1*; Smad3 FoxH1 inh: -1.5; PLK1 kinase inh: 7.2; ERa SRC1 pot: 61.5

Results for CC12C(=O)N(Cc3ccco3)C(=O)C1C1c3ccccc3C2c2ccccc21 (stereo not given) ?
ERb SRC1 inh: 55.2*[fluorescence artefact?]; Plk1 PBD FP: -7.1; ERa coact inh: 46.7; Smad3 FoxH1 inh: 4.6; PLK1 kinase inh: 5.2; ERa SRC1 pot: 162.6

How did CC[C@@H]1CC(=O)N(SC[C@H](N)C(=O)O)C1=O do in these assays?
Smad3 FoxH1 inh: 2.9

Results for COc1cccc(C2C=C(c3ccc(Br)s3)Nc3ncnn32)c1OC (stereo not given) ?
ERb SRC1 inh: 23.1; ERa coact inh: -6.6; Smad3 FoxH1 inh: -6.6; ERa SRC1 pot: 92.2

Results for CC1(C)Cc2ccccc2C(=O)N1 ?
ERb SRC1 inh: 18.1; Plk1 PBD FP: 10.7; ERa coact inh: -0.8; Smad3 FoxH1 inh: 17.2; PLK1 kinase inh: -9.6; ERa SRC1 pot: 131.6

Results for COc1cc2c(cc1OC)C1=C(C#N)CC/C(=N\S(=O)(=O)c3ccccc3)N1CC2 ?
ERb SRC1 inh: 6.4; Plk1 PBD FP: -13.1; ERa coact inh: -1.8; Smad3 FoxH1 inh: 7.1; PLK1 kinase inh: 61.4*; ERa SRC1 pot: 95.7

What do the screens show for `CN1CC[C@@H](CN2c3ccccc3Sc3ccccc32)C1`?
Smad3 FoxH1 inh: 6.6

How did O=C(O)c1ccccc1C1=Nc2ccc(O)cc2Oc2cc(O)ccc21 do in these assays?
ERb SRC1 inh: 61.7*[fluorescence artefact?]; Plk1 PBD FP: 49.8*; ERa coact inh: 35.3; Smad3 FoxH1 inh: -9.3; PLK1 kinase inh: 4.3; ERa SRC1 pot: 46.5

How did COc1ccc(NC(=O)CSc2nc(N)c(C#N)cc2C#N)cc1 do in these assays?
Plk1 PBD FP: -0.1; PLK1 kinase inh: 61.8*

How did CC(=O)c1ccc(NCC(=O)N2CCN(c3ccccc3)CC2)cc1 do in these assays?
ERb SRC1 inh: 56.6*; Plk1 PBD FP: -16.9; ERa coact inh: 85.0*; Smad3 FoxH1 inh: 6.0; PLK1 kinase inh: -19.6; ERa SRC1 pot: 59.2

Results for CC(C)(Oc1ccc(-c2cccc3ccccc23)cc1)C(=O)O ?
Smad3 FoxH1 inh: 30.1

What do the screens show for `CCCCOc1ccc(-c2c(C#N)c(N)nc(SCC(N)=O)c2C#N)cc1`?
ERb SRC1 inh: 40.9; Plk1 PBD FP: -19.5; ERa coact inh: 41.9; Smad3 FoxH1 inh: 5.4; PLK1 kinase inh: -22.9; ERa SRC1 pot: 270.6*[fluorescence artefact?]

What do the screens show for `CC(=O)c1ccc(N2CCC(c3cc(-c4ccc(Cl)cc4)n[nH]3)CC2)c([N+](=O)[O-])c1`?
Plk1 PBD FP: -34.7; PLK1 kinase inh: -6.9

What do the screens show for `Nc1nc(Nc2ccccc2Br)nc(C(F)(F)F)n1`?
ERb SRC1 inh: -6.5; ERa coact inh: -5.0; Smad3 FoxH1 inh: 0.0; ERa SRC1 pot: 106.1

How did C/C(N[O-])=C(\C)[N+]([O-])=[Fe].CC(=N\[O-])/C(C)=N/[O-].[NH2-].c1c[nH+]c[n-]1 do in these assays?
Smad3 FoxH1 inh: 72.2*

How did Cc1ccccc1N1C(N)=NC(N)=NC1(C)C do in these assays?
ERb SRC1 inh: 4.9; Plk1 PBD FP: -13.6; ERa coact inh: -5.1; Smad3 FoxH1 inh: -0.8; PLK1 kinase inh: -4.6; ERa SRC1 pot: 128.5

What do the screens show for `CC12CN3CC(C)(CN(C1)C3c1ccccc1Cl)C2O` (stereo not given)?
Plk1 PBD FP: 4.1; PLK1 kinase inh: -6.7

How did CCCCOC(=O)CSc1nc(N)c(C#N)c(-c2ccc(OCC)cc2)c1C#N do in these assays?
ERb SRC1 inh: 75.8*[fluorescence artefact?]; Plk1 PBD FP: 13.9; ERa coact inh: 51.4*[fluorescence artefact?]; Smad3 FoxH1 inh: 77.8*[fluorescence artefact?]; PLK1 kinase inh: -187.3; ERa SRC1 pot: 214.8*[fluorescence artefact?]

How did C/C(N[O-])=C(\C)[N+]([O-])=[Cu].C/C(N[O-])=C(\C)[N+]([O-])=[Cu].CC(=N\[O-])/C(C)=N/[O-].CC(=N\[O-])/C(C)=N/[O-] do in these assays?
Smad3 FoxH1 inh: 48.5

How did CCOC(=O)c1cc2ccccc2n1CCN(CC)CC do in these assays?
ERb SRC1 inh: -6.5; Plk1 PBD FP: 14.7; ERa coact inh: 52.0*; Smad3 FoxH1 inh: 1.0; PLK1 kinase inh: -7.1; ERa SRC1 pot: 102.5

What do the screens show for `CCOC(=O)Cc1csc(NC(=O)c2ccco2)n1`?
ERb SRC1 inh: 13.3; Plk1 PBD FP: -9.4; ERa coact inh: -3.5; Smad3 FoxH1 inh: -11.1; PLK1 kinase inh: -0.4; ERa SRC1 pot: 100.3

How did O=C(CCCn1c(=S)[nH]c2cc3c(cc2c1=O)OCO3)N1CCc2ccccc2C1 do in these assays?
ERb SRC1 inh: 50.7*; Plk1 PBD FP: -10.4; ERa coact inh: 20.3; Smad3 FoxH1 inh: -0.7; PLK1 kinase inh: -11.6; ERa SRC1 pot: 124.5

What do the screens show for `COc1cccc(C(=O)NC(C)C(c2cccs2)N2CCN(C)CC2)c1` (stereo not given)?
ERb SRC1 inh: 67.0*[fluorescence artefact?]; Plk1 PBD FP: 3.9; ERa coact inh: -31.9; Smad3 FoxH1 inh: 17.8; PLK1 kinase inh: -12.6; ERa SRC1 pot: 115.1

What do the screens show for `Nc1cccc(OCc2nc(N)nc(N)c2-c2ccc(Cl)cc2)c1`?
Smad3 FoxH1 inh: 12.1

What do the screens show for `COc1ccc(NC(=O)CSc2nc(-c3ccc(C)cc3)cc(C(F)(F)F)c2C#N)cc1`?
Plk1 PBD FP: 14.4; PLK1 kinase inh: -16.1

What do the screens show for `Cc1nc(N)nc2ccccc12`?
Smad3 FoxH1 inh: 6.9

What do the screens show for `Cn1c(-n2c(CCCN3C(=O)c4ccccc4C3=O)nc3ccccc3c2=O)nc2ccccc21`?
ERb SRC1 inh: 3.9; Plk1 PBD FP: 23.5; ERa coact inh: -12.9; Smad3 FoxH1 inh: 18.0; PLK1 kinase inh: -11.4; ERa SRC1 pot: 92.6

Results for COc1ccc(-n2c(SCCC#N)nnc2-c2cc(Cl)ccc2OC)cc1Cl ?
ERb SRC1 inh: 45.6; Plk1 PBD FP: 31.9; ERa coact inh: 47.1; Smad3 FoxH1 inh: 8.6; PLK1 kinase inh: -0.6; ERa SRC1 pot: 398.6*[fluorescence artefact?]

Results for Br/C(=N\Nc1nn[nH]n1)c1ccncc1 ?
Smad3 FoxH1 inh: 13.4
